# Compound activity: PubChem BioAssay, several laboratories
# Most compounds without a hit are left out; they make up all but 2.3% or so of the library.
# BCLXL inh: inhibitors of human Bcl-xL. hit rate 0.7% among 320,000. GST-Bcl-xL / FITC-Bim BH3 peptide fluorescence polarization. Q07817. AID 2129. inhibition, % at 10.9 µM;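 active = inhibition above the mean of all tested compounds plus 3 SD, cutoff set per campaign, cut at about 30% in these data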;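 also: inhibitors lower millipolarization by displacing the labeled peptide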
# MCL1 BIM primary: MCL1-BIM-BH3 interaction inhibition (human). inhibition, % at 10.9 µM. hit rate 0.68% among 320,000. GST-MCL1 / FITC-Bim-BH3 fluorescence polarization;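 active = inhibition above the mean inhibition of all tested compounds plus 3 SD, set per campaign, cut at about 40% in these data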;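 also: higher means more loss of mP so more displacement of Bim peptide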
# Bim-Mcl-1: disrupts Bim peptide binding to human Mcl-1; inhibition, % at 10 µM; Bead-based flow cytometry, Bim peptide-Mcl-1 binding; Q07820; hit rate 0.1% among 190,000; in the data active = inhibition above about 40%
# Mcl1 Bid PPI: Mcl-1/Bid interaction inhibition | TR-FRET Mcl-1/Bid-Dy647 peptide binding, 1536-well | inhibition, % at 21.7 µM | hit rate 0.97% among 220,000;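 active = compounds that cut the binding signal by more than half at the single screening dose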;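 also: His-tagged Mcl-1 with europium anti-His antibody binding Bid BH3 peptide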
# GLD-1 RNA inh: GLD-1-TGE RNA interaction inhibition (C. elegans) | Q17339 | purified GLD-1 + fluorescein TGE RNA, fluorescence polarization | inhibition, % at 5.96 µM | hit rate 0.44% among 320,000 | AID 2280;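 active = percent inhibition above a per-plate cutoff, the plate mean of test compounds plus 3 SD, cut at about 30% in these data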
# Target sequence (Q17339 whole entry, looked up): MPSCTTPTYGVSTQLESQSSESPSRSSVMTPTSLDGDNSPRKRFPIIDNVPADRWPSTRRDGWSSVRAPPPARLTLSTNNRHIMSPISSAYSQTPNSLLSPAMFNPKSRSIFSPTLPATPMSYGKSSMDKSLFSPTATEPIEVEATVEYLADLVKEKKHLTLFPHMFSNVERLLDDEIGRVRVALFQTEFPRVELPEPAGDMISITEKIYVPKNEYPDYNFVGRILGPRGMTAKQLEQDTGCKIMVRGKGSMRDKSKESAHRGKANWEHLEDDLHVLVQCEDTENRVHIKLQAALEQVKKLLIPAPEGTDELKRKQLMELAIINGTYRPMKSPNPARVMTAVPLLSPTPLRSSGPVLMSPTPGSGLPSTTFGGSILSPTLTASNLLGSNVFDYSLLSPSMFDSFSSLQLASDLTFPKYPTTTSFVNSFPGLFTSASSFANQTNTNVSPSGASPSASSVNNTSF
# Mcl1-Noxa inh: Mcl-1/Noxa interaction inhibition; inhibition, % at 21.7 µM; Q07820; hit rate 1.5% among 220,000; TR-FRET Mcl-1/Noxa peptide binding, 2 h;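 active = compounds that cut the protein-peptide binding signal by more than 50% relative to plate controls in a single-dose test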;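 also: His-tagged Mcl-1 with rhodamine Noxa BH3 peptide and terbium anti-His antibody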
# A number is an active result; . = inactive; / = no result shown.
SMILES,BCLXL inh,MCL1 BIM primary,Bim-Mcl-1,Mcl1 Bid PPI,GLD-1 RNA inh,Mcl1-Noxa inh
CCN1CC=C2C(C1)C(c1ccc(Cl)s1)C(C#N)=C(N)C2(C#N)C#N (centres undefined),102,114,.,.,76,.
CCN(CC)c1ccc(NC(=O)c2ccc3c(c2)c(C)c(C)n3C)cc1,.,.,.,.,.,76.8
CCN(CC)CCn1c(=O)n(-c2ccc(Cl)cc2)c(=O)c2c3c(sc21)CN(C)CC3,35.4,.,/,.,.,.
Cc1ccc(C(=O)Nc2c(-c3cccs3)c(=O)c3ccccc3n2C)cc1,.,.,.,66.3,.,.
CCN1CCN(C(=O)c2nn(C)c3c2CS(=O)(=O)c2ccccc2-3)CC1,.,.,/,/,.,/
CCc1ccc(NC(=O)c2ccnc(C(C)(C)C)c2)cc1,.,.,.,101.3,.,.
CCCc1cc(SCC(=O)Nc2c(C)n(C)n(-c3ccccc3)c2=O)n2c(nc3ccccc32)c1C#N,.,.,.,66.1,.,.
N#Cc1ccc(-c2cccnc2)nc1SCC(=O)c1ccccc1,35.8,.,/,.,.,.
O=C(/C=C/c1ccco1)Nc1ccc(N2CCCC2)cc1,.,.,.,.,.,64
CC(=O)Sc1nc(-c2ccccc2)[nH]c1S(=O)(=O)c1ccc(C)cc1,.,.,.,.,.,70.1
O=C(CN1C(=O)CSCC1=O)Nc1ccc2c(c1)OCO2,.,.,.,.,.,53
CCOc1cccc(C(=O)Nc2ccc(N(CC)CC)cc2)c1,.,.,.,.,.,64.8
CCOC(=O)Nc1ccc(S(=O)(=O)N2CCC(C)CC2)cc1,.,.,.,.,.,.
Cn1c(CC(=O)Nc2ccccc2F)nnc1SCC(=O)N1CCOCC1,.,.,/,/,.,/
O=C(N/N=C/c1ccc(OC(=O)c2ccc([N+](=O)[O-])cc2)cc1)c1cccnc1,.,.,/,/,.,/
CSc1nc2ccc3nc(NC(=O)c4ccc(Cl)s4)sc3c2s1,.,.,.,66,.,52
CCSc1sccc1C1C(C#N)=C(N)N(c2cccnc2)C2=C1C(=O)CCC2 (centres undefined),31.0,.,.,.,.,.
O=C(O)CCCN1C(=O)/C(=C\c2ccc(-c3nc4ccccc4s3)o2)SC1=S,.,.,/,87,.,104
COc1cccc(OCC(O)CN2CCN(C)CC2)c1 (centres undefined),.,.,/,/,.,/
CCOC(=O)c1c(C)[nH]c(C2=NNC(=NC3CC3)SC2)c1C,.,.,.,.,.,64.4
COc1ccc(NC(=O)c2ccccc2N(Cc2ccccc2)S(C)(=O)=O)cc1,.,.,.,.,.,83
O=C(CN1CCN(S(=O)(=O)c2ccc(F)c(Cl)c2)CC1)N1CCNC1=O,.,.,/,/,.,/
CN1CCN(c2ccc(NC(=O)COc3ccccc3Cl)cc2)CC1,.,.,.,63,.,.
Cc1ccc(CNC(=O)CN2c3cccc4cccc(c34)S2(=O)=O)cc1,42.1,.,/,/,.,/
O=C1/C(=C\c2ccco2)SC(=S)N1C1CCCCC1,.,.,/,/,.,/
SMILES,BCLXL inh,MCL1 BIM primary,Bim-Mcl-1,Mcl1 Bid PPI,GLD-1 RNA inh,Mcl1-Noxa inh
CC1=CC(=C2C(=O)c3ccccc3C2=O)C=C(C)N1Cc1ccco1,.,.,.,.,.,64.0
COc1cccc(C(=O)Nc2ccc(C(=O)c3ccccc3)cc2)c1,.,.,/,/,.,/
CCN(CC)c1ccc(NC(=O)c2cnn(CC)c2)cc1,.,.,.,.,.,66.1
Cc1nc([N+](=O)[O-])c(C(=O)OCc2cccc(Br)c2)n1C,.,.,.,.,.,.
Cc1nn(C)cc1S(=O)(=O)N1CCN(Cc2ccccc2Cl)CC1,.,.,.,.,.,.
COCCCn1c(=O)/c(=C\c2ccccc2OC(F)F)s/c1=C(/C#N)C(=O)NCCOC,.,.,/,.,.,.
CCc1nnc(NS(=O)(=O)c2ccc(NC(=S)NC(=O)/C=C/c3ccc(C(C)C)cc3)cc2)s1,.,.,.,100,.,/
Cc1ccc(-c2csc(NC(=O)c3ccc(C)o3)n2)cc1,.,.,.,.,.,.
O=C(OCC#CCSc1nnc(-c2cccc3ccccc23)o1)c1ccc(F)cc1,/,/,/,/,.,/
COc1cc(CNCc2ccncc2)cc(Br)c1OCc1ccccc1F,.,.,.,55,.,.
COc1ccc(OC)c([N+](=O)[O-])c1C(N)=O,.,.,.,.,.,55.6
CC1(OC(=O)CCc2ccccc2)C(=O)C=C2C=C(C3CC3)OC=C2C1=O (centres undefined),39,45,/,/,33,/
O=c1ccc(-c2ccccc2)no1,.,.,/,.,.,.
COC(=O)C1=C(O)/C(=C\c2ccc(CNC(=O)C(=O)Nc3ccc(C)c(C)c3)o2)N=C1C,.,.,.,.,.,55.1
COCCN(Cc1ccccc1)C(=O)c1cccc(S(=O)(=O)N2CCCc3ccccc32)c1,.,.,/,/,.,/
O=C(CSc1nnc(SCc2cccc3ccccc23)s1)N=Nc1c(O)[nH]c2ccccc12,.,.,.,78.7,.,60.2
CCc1nnc(NS(=O)(=O)c2ccc(NC(=S)NC(=O)/C=C/c3ccc(OC)cc3)cc2)s1,.,.,.,.,.,.
Cc1nnc(-c2cccc(Br)c2)c2cn(-c3ccc(Br)cc3)nc12,.,.,.,56,.,.
COc1ccc2[nH]c3c(=O)n(Cc4ccc(C(=O)NCC5CCCO5)cc4)c(=S)[nH]c3c2c1 (centres undefined),.,.,.,.,.,62
CN(C)c1ccc(N/C=C/C(=O)C(C)(C)C)cc1,31.5,.,.,.,.,.
COc1ccc(-c2csc(NC(=O)CSc3nc(C)nc4sc(C(=O)O)c(C)c34)n2)cc1,.,.,/,.,.,99
Cc1ccc(NC(=O)CN2C(=O)/C(=C3\SC(=S)N(C4CCS(=O)(=O)C4)C3=O)c3ccccc32)cc1 (centres undefined),/,/,.,100,/,75
CCOC(=O)[C@H]1[C@H]2COc3ccc(C)cc3[C@@H]2N2C(=O)CN(Cc3ccc(Cl)cc3)C(=O)[C@@]12C,.,.,/,/,.,/
COc1ccc(C(C)=O)cc1COC(=O)c1c(C)noc1C,.,.,.,.,.,.
COc1ccc(NC(=O)COC(=O)C2CCN(S(=O)(=O)c3cccs3)CC2)cc1,.,.,.,.,.,.
SMILES,BCLXL inh,MCL1 BIM primary,Bim-Mcl-1,Mcl1 Bid PPI,GLD-1 RNA inh,Mcl1-Noxa inh
C=CCn1c(NS(=O)(=O)c2ccccc2)c(S(=O)(=O)c2ccc(C)cc2)c2nc3ccccc3nc21,.,.,.,.,.,.
COC(=O)C1=C(O)/C(=C\c2ccc(CNC(=O)C(=O)Nc3ccc(C)cc3)o2)N=C1C,.,.,.,.,.,.
N#C/C(=C\c1cc(Cl)c(OCc2ccc(Cl)cc2)c(Cl)c1)C(N)=O,.,.,/,.,.,.
C=C(C)C(=O)Nc1cccc(C2=NOC3(C2)C[C@H](C(N)=O)N(C(=O)/C=C/C)C3)c1 (some centres undefined),.,.,/,.,.,76.1
Cc1cc(NC(=O)CCC(=O)N(Cc2cccs2)C(C)(C)C(=O)NC2CCCCC2)no1,.,.,/,/,.,/
O=C(CN(C(=O)CNC(=O)c1ccco1)c1ccc2c(c1)OCCO2)NC1CCCC1,.,.,.,.,.,.
CC1CCc2nc3sc4c(c3c(N)c2C1)CCCC4 (centres undefined),.,.,.,.,.,.
COc1ccc(C(=O)OC(C)C(=O)NC(C)CCc2ccccc2)cc1OC (centres undefined),.,.,/,/,.,/
COC(=O)CCC(=O)OC1(C)C(=O)C=C2C=C(C3CC3)N(C3CC3)C=C2C1=O (centres undefined),.,.,/,.,.,.
